Compounds without any hit were thinned out: in the full panel of roughly 83,000, 20% have a hit.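 Single-concentration screen, 48 h exposure, 96-well plates. Endpoint: percent growth. Below 10 = active.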 Values without a mark were called inactive. Active and inactive are the calls of the source.
System: IGROV1 ovarian
Assay: NCI-60 one-dose screen, 48 h (100 = growth as untreated, 0 = no growth, -100 = all killed)
Details: 10 µM unless noted

| Compound | growth [%] |
| --- | --- |
| O=C(OCc1ccccc1)n1nnc2ccccc21 | 110 |
| COC1(OC)C2(Cl)C(Cl)=C(Cl)C1(Cl)C1COCC12 (stereo not given) | 113 |
| COc1cc(C(=O)NC(=S)NCc2ccncc2)cc(OC)c1OC | 107 |
| Nc1ncnc2c1ncn2C1OC(CO)C2OC21 (stereo not given) | 111 |
| CC(C)(C)[Si](C)(C)OCC1OC(n2cnc3c(N)ncnc32)CC1OS(C)(=O)=O (stereo not given) | 114 |
| Cc1ccc(C)c(CCO)c1 | 115 |
| CCOC(OCC)C(=O)c1ccccc1 | 105 |
| CCCCCCCCCCCCCCCCOc1ccccc1NC(=O)CC(C)=O | 88.4 |
| CC1(c2ccccc2)CO1 (stereo not given) | 100 |
| Cc1ccc(C)c(CN(C)C)c1O | 110 |
| O=Cc1ccc(O)c(O)c1 | 88.8 |
| C/C(=N\N=C(/C)c1cccc([N+](=O)[O-])c1)c1cccc([N+](=O)[O-])c1 | 104 |
| COc1ccc(-c2csc(NC(=O)Nc3nc(-c4ccc(OC)cc4)cs3)n2)cc1 | 92.4 |
| NC(CSSCC(N)C(=O)O)C(=O)O (stereo not given) | 31.8 |
| Cc1cc(Cc2ccccc2)c(O)c(Cc2ccccc2)c1 | 90.2 |
| CCCOCc1cn[nH]n1 | 113 |
| CCN(C(=O)Nc1ccccc1Cl)c1ccccc1 | 103 |
| CC(C)(C)NCCC(O)c1cc(C(F)(F)F)nc2c(C(F)(F)F)cccc12 (stereo not given) | 71.7 |
| CC1CC2C3CCC4=CC(=O)CCC4(C)C3CCC2(C)C1(O)C(=O)CO (stereo not given) | 117 |
| c1cc(CNCCNCc2ccncc2)ccn1 | 113 |
| Cc1cc2nc(C)c(C)nc2cc1C | 97 |
| NNC(=O)CCCCl | 106 |
| Cc1c(Cl)cccc1NC(=S)NC(=O)c1ccccc1 | 118 |
| Cc1[nH]c(=S)[nH]c(=O)c1C | 104 |
| COc1cc(-c2ccc(NC(=O)CC(C)=O)c(OC)c2)ccc1NC(=O)CC(C)=O | 112 |
| CC1CC(C)S(=O)(=O)C1 (stereo not given) | 118 |

System: OVCAR-3 ovarian
Assay: as above
Details: 10 µM unless noted

| Compound | growth |
| --- | --- |
| O=C(OCc1ccccc1)n1nnc2ccccc21 | 106% |
| COC1(OC)C2(Cl)C(Cl)=C(Cl)C1(Cl)C1COCC12 (stereo not given) | 110% |
| COc1cc(C(=O)NC(=S)NCc2ccncc2)cc(OC)c1OC | 105% |
| Nc1ncnc2c1ncn2C1OC(CO)C2OC21 (stereo not given) | 106% |
| CC(C)(C)[Si](C)(C)OCC1OC(n2cnc3c(N)ncnc32)CC1OS(C)(=O)=O (stereo not given) | 104% |
| Cc1ccc(C)c(CCO)c1 | 101% |
| CC(=O)CSc1ncnc2nc[nH]c12 | 91.5% |
| CCOC(OCC)C(=O)c1ccccc1 | 99.9% |
| CCCCCCCCCCCCCCCCOc1ccccc1NC(=O)CC(C)=O | 118% |
| CC1(c2ccccc2)CO1 (stereo not given) | 114% |
| Cc1ccc(C)c(CN(C)C)c1O | 113% |
| O=Cc1ccc(O)c(O)c1 | 96.3% |
| C/C(=N\N=C(/C)c1cccc([N+](=O)[O-])c1)c1cccc([N+](=O)[O-])c1 | 58.1% |
| CCN(CC)CCCC(C)NC(=S)N/N=C(\C)c1ccccn1 (stereo not given) | 51% |
| COc1ccc(-c2csc(NC(=O)Nc3nc(-c4ccc(OC)cc4)cs3)n2)cc1 | 81.9% |
| NC(CSSCC(N)C(=O)O)C(=O)O (stereo not given) | 4.66% (active) |
| Cc1cc(Cc2ccccc2)c(O)c(Cc2ccccc2)c1 | 101% |
| NNc1ncnc2nc[nH]c12 | 79% |
| CCCOCc1cn[nH]n1 | 108% |
| CCN(C(=O)Nc1ccccc1Cl)c1ccccc1 | 116% |
| CC(C)(C)NCCC(O)c1cc(C(F)(F)F)nc2c(C(F)(F)F)cccc12 (stereo not given) | 75.9% |
| CC1CC2C3CCC4=CC(=O)CCC4(C)C3CCC2(C)C1(O)C(=O)CO (stereo not given) | 132% |
| c1cc(CNCCNCc2ccncc2)ccn1 | 118% |
| Cc1cc2nc(C)c(C)nc2cc1C | 105% |
| NNC(=O)CCCCl | 104% |
| COc1cccc(N=CNc2cccc(OC)c2)c1 | 102% |
| Cc1c(Cl)cccc1NC(=S)NC(=O)c1ccccc1 | 103% |
| Cc1[nH]c(=S)[nH]c(=O)c1C | 118% |
| COc1cc(-c2ccc(NC(=O)CC(C)=O)c(OC)c2)ccc1NC(=O)CC(C)=O | 110% |

From PubChem BioAssay (NCI)
